This note sets out measurements from PubChem BioAssay AID1822 (The Scripps Research Institute Molecular Screening Center, 2009).

The campaign covered roughly 290,000 compounds. About 3,500 (1.2%) were called active. The entries come from a sample that favours actives as a whole. Values without a mark were called inactive.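 Rule for the calls: active = inhibition above the campaign mean inhibition over all tested compounds plus 3 SD (cut at about 28% in these data); inactive = the rest.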

The subject of the test is M18 aspartyl aminopeptidase (Plasmodium falciparum 3D7). Put plainly: PfM18AAP inhibitors, malaria aminopeptidase, primary screen, biochemical, QFRET, recombinant enzyme (AID 1822).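 Note: 0% = plate median of test compound wells and 100% = 2 mM ZnCl2.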 The note with it: H-Glu-NHMec fluorogenic cleavage, at 7.35 µM, hits give high values.
Turning to `COc1cccc(N2C(=O)NC(=O)/C(=C\c3cn(C)c4ccccc34)C2=O)c1`, the inhibition is 31.5% (active). In the case of `COc1cccc(N2C(=O)NC(=O)/C(=C\c3ccc([N+](=O)[O-])s3)C2=O)c1`, the inhibition was 9.11%. The figure for `Cc1cccc(N2C(=O)NC(=O)/C(=C\c3cnn(-c4ccccc4)c3)C2=O)c1` is -3.93%; for `CCOc1ccc(-c2cc(C)[n+](CCN(CC)CC)c(-c3ccc(OCC)cc3)c2)cc1` it is -4.54%. Next, `Cc1cccc(NC(=O)N2CC3CC(C2)c2cccc(=O)n2C3)c1` (stereo not given): -2.4%.

What is called inhibition is the relative decrease from the control value, in per cent.
